Source: PubChem BioAssay
Unmarked numbers belong to inactive results. Unless noted, how the calls were made is not given here.

Molecular target: Homeobox protein Hox-A13 (Mus musculus) (UniProt Q62424)
Test: disruptors of Hoxa13 oligonucleotide interaction – biochemical, fluorescence polarization, labeled oligonucleotide, primary screen (AID 1185)
Conditions: Hoxa13:DNA binding, 15 min, higher = more signal, called active from +8 up or from −8 down

Chain of Homeobox protein Hox-A13 (Mus musculus) (Q62424 whole entry, looked up): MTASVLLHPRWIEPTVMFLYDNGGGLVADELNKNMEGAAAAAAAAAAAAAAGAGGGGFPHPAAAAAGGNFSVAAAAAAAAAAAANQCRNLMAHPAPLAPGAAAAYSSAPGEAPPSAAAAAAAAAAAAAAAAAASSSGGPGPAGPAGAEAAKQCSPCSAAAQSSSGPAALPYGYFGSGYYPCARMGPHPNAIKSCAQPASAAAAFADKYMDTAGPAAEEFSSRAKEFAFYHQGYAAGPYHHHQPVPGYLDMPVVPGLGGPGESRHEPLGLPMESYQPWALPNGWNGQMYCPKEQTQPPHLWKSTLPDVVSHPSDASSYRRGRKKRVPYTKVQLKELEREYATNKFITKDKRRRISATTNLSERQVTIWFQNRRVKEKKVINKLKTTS

Question: With `C=C(/C(=C/C[C@@H](OC(=O)c1ccncc1)c1ccc(CO)o1)c1cnc2ccccc2c1)C(C)C` as the compound, how does the z-score read?
Answer: Its z-score is -4.89.

Question: Which z-score does the source give for `COc1ccc(C(O)C2C=CC3C(=O)N(C)C(=O)C3N2N2CCCCC2)cc1OCc1ccccc1` (stereo unspecified) here?
Answer: Its z-score is -4.76.

Question: For `COC(=O)[C@@]1(Cc2ccc(OC)cc2)[C@H]2c3cc(C(=O)N(C)C)n(CCc4ccc(OC)c(Br)c4)c3C[C@H]2CN1C(=O)c1ccccc1`, which z-score is on record?
Answer: Its z-score is -0.511.

Question: For `CCCCCCc1nc(C2CC2)c(C)c2c1[Si](C(C)C)(C(C)C)OC2`, which z-score is on record?
Answer: The z-score was 2.65.

Question: For `C[C@H]1C2[C@H](Cc3ccccc3)NC(=O)[C@]23C(=O)N[C@H](Cc2ccccc2)C(=O)N[C@@H](Cc2ccccc2)C(=O)NC/C=C\C/C=C/C3[C@@H]2O[C@]12C` (stereo partly specified), which z-score is on record?
Answer: Its z-score is -7.06.

Question: With `O=C1OCCC=C[C@H]2OC34C=CCN(Cc5ccccc5)C(=O)[C@H]3N(CCO)C(=O)[C@@H]4C12` (stereo partly specified) as the compound, how does the z-score read?
Answer: Its z-score is -2.7.

Question: For `C=CCN1C(=O)[C@@]2(Cc3ccccc3)N=C(c3ccc(OCCCO)cc3)O[C@H]2c2ccccc21`, which z-score is on record?
Answer: The z-score was -0.611.

Question: Which z-score does the source give for `COCCOC(=O)N1C(=O)[C@@]2(c3cc(C#CCNC(N)=O)ccc31)[C@H](c1ccccc1OCCO)N1[C@H](c3ccccc3)[C@H](c3ccccc3)OC(=O)[C@H]1[C@@H]2C(=O)NC[C@H](O)c1ccccc1` here?
Answer: The z-score was -3.26.

Question: Which z-score does the source give for `CC(=O)NCCCC[C@@H]1NC(=O)[C@H]2C[C@@H](C(=O)NCCCCCCN(C)C)[C@@H](c3ccc(O)cc3)N2C1=O` here?
Answer: The z-score was -1.9.

Question: With `CN1C(=O)C2C=CC(C(O)c3ccc(N(C)C)cc3)N(Nc3ccc([N+](=O)[O-])cc3[N+](=O)[O-])C2C1=O` (stereo unspecified) as the compound, how does the z-score read?
Answer: The z-score was -3.89.

Test system: not listed separately
Test: blockers of DNA damage checkpoint Chk1 activation – imaging, HeLa, hydroxyurea, phospho-Chk1 antibody, percent positive cells, primary screen (AID 1186)
Conditions: hydroxyurea-induced phospho-Chk1 immunofluorescence imaging, higher = more signal

Question: For `C=CCNC(=O)[C@H]1[C@@H]2C(=O)O[C@@H](c3ccccc3)[C@@H](c3ccccc3)N2[C@@H](c2ccccc2OCCO)[C@]12C(=O)N(C(=O)OCCOC)c1ccc(C#CCNC(N)=O)cc12`, which z-score is on record?
Answer: Its z-score is -0.267.

Question: For `O=C1c2ccccc2[C@](Cc2ccccc2I)(C(=O)NCC(F)(F)F)[C@H](c2ccc(CO)cc2)N1Cc1ccccc1C(F)(F)F`, which z-score is on record?
Answer: Its z-score is -0.103.

Question: Which z-score does the source give for `Cc1ccc(N2C(=O)c3ccccc3[C@@H](C(=O)NCC(F)(F)F)[C@@H]2c2ccc(CO)cc2)nc1` here?
Answer: The z-score was -0.0128.

Question: With `[N-]=[N+]=NCc1ccccc1C[C@@]1(C(=O)N2CCOCC2)N=C(c2ccc(OCCCO)cc2)O[C@@H]1c1ccccc1N=[N+]=[N-]` as the compound, how does the z-score read?
Answer: Its z-score is -0.269.

Question: For `C=C(CCCC)/C(=C/C[C@@H](OC(=O)c1ccncc1)c1cccc(OCCO)c1)c1cc(C(=O)OC)ccc1OC`, which z-score is on record?
Answer: Its z-score is 0.0994.

Question: Which z-score does the source give for `C=C(CCCC)C(=O)CC[C@@H](OC(C)=O)c1ccccc1OCCO` here?
Answer: The z-score was -0.21.

Question: For `CCOC(=O)C1=CC[C@@H](c2ccc(-c3ccc(OCc4ccccc4)cc3)c(OC)c2)N(S(=O)(=O)c2ccc(C)cc2)[C@H]1c1ccccc1`, which z-score is on record?
Answer: The z-score was -1.04.

Question: With `CC(C)[C@H]1NC(=O)[C@@]23C(=O)N[C@@H](Cc4ccccc4)C2[C@H](C)[C@@]2(C)O[C@H]2C3/C=C/C/C=C\CNC(=O)[C@H](C)NC1=O` (stereo partly specified) as the compound, how does the z-score read?
Answer: The z-score was 0.126.

Question: For `CC(=O)NCCCC[C@@H]1NC(=O)[C@H]2C[C@@H](C(=O)NCCCCCCN(C)C)[C@@H](c3cccc(OCCO)c3)N2C1=O`, which z-score is on record?
Answer: The z-score was 0.181.

Question: For `C/C(=N\O)C(=O)NCCCCCNC(=O)OCc1ccccc1`, which z-score is on record?
Answer: The z-score was -0.103.

Question: For `COCCOC(=O)N1C(=O)[C@@]2(c3cc(C#CC4=CCCCC4)ccc31)[C@H](C(=O)NC[C@H](O)c1ccccc1)[C@H]1C(=O)O[C@H](c3ccccc3)[C@H](c3ccccc3)N1[C@@H]2c1ccc(OCCO)cc1`, which z-score is on record?
Answer: Its z-score is 0.0381.

Question: Which z-score does the source give for `COCCOC(=O)N1C(=O)[C@@]2(c3cc(C#CC4(O)CCCCCC4)ccc31)[C@H](C(=O)N1CCCCCCC1)[C@H]1C(=O)O[C@H](c3ccccc3)[C@H](c3ccccc3)N1[C@@H]2c1ccc(O)cc1` here?
Answer: The z-score was -0.169.

Question: Which z-score does the source give for `C=C(COC)/C(=C/C[C@@H](OC(C)=O)c1cccc(OCCO)c1)c1cc(C(=O)OC)ccc1OC` here?
Answer: Its z-score is -0.8.

Question: With `C=CCC(OC(C)=O)[C@@H]1[C@@H](N(Cc2ccc(-c3cccc(C(F)(F)F)c3)o2)C(=O)Cc2ccc(F)cc2)c2cc(OCCCO)ccc2N1C(=O)c1ccc(-c2ccccc2)cc1` (stereo partly specified) as the compound, how does the z-score read?
Answer: Its z-score is 0.634.

Question: Which z-score does the source give for `CC(C)[Si]1(C(C)C)O[C@@H](c2ccccc2)c2cc(C3CC3)nc(-c3ccc(Oc4ccccc4)cc3)c21` here?
Answer: Its z-score is -0.446.

Question: Which z-score does the source give for `Cc1ccc([C@@H]2CC=C(C(=O)O)[C@H](c3ccccc3)N2S(=O)(=O)c2ccc(C)cc2)cc1` here?
Answer: The z-score was -0.489.

Question: Which z-score does the source give for `CCOC(=O)C[C@H]1[C@H](OC(=O)c2ccccc2-c2ccccc2)[C@@H](NC(=O)C2CCCCC2)c2cc(OCCCO)ccc2N1C(=O)c1ccccc1` here?
Answer: Its z-score is -0.319.

Question: With `Cc1ccc(S[C@]2(C(=O)NCCCN(C)C)CC(=O)N(Cc3ccccc3)[C@@H]2c2ccc(CO)cc2I)cc1` as the compound, how does the z-score read?
Answer: Its z-score is 0.379.

Question: Which z-score does the source give for `CCCC=C(CCC)[C@@H](NC(=O)c1ccc(C(F)(F)F)cc1)c1ccccc1` here?
Answer: The z-score was 0.128.

Question: Which z-score does the source give for `NC(=O)NCC#Cc1ccc2c(c1)[C@]1(C(=O)N2)[C@H](c2ccccc2OCCO)N2[C@H](c3ccccc3)[C@H](c3ccccc3)OC(=O)[C@H]2[C@@H]1C(=O)N1CCN(c2ncccn2)CC1` here?
Answer: Its z-score is 0.553.

Question: Which z-score does the source give for `C=C(CCCC)/C(=C/C[C@H](OC(=O)c1ccncc1)c1cccc(OCCO)c1)c1cc(C(=O)OC)ccc1OC` here?
Answer: Its z-score is -0.433.

Question: Which z-score does the source give for `CN1CCC(CCCO)=CC1C1CC1` (stereo unspecified) here?
Answer: Its z-score is -0.734.

Question: With `COc1ccc([Si](C)(C)[C@H]2[C@H](CC(=O)N(CCO)Cc3ccccc3)O[C@@]3(C(=O)N(C)c4ccccc43)[C@@H]2C)cc1` as the compound, how does the z-score read?
Answer: The z-score was -0.217.

Question: With `CN1C2C=C(c3ccc(CO)cc3)C(C3C(=O)N(C(N)=O)C(=O)C32)C1c1cccs1` (stereo unspecified) as the compound, how does the z-score read?
Answer: Its z-score is -1.21.

Question: With `O=C/C=C/c1ccccc1Cl` as the compound, how does the z-score read?
Answer: The z-score was 0.152.

Question: For `COCCOC(=O)N1C(=O)[C@@]2(c3cc(C#CCCO)ccc31)[C@H](C(=O)N1CCCCCCC1)[C@H]1C(=O)O[C@H](c3ccccc3)[C@H](c3ccccc3)N1[C@@H]2c1ccc(O)cc1`, which z-score is on record?
Answer: The z-score was -0.424.

Question: For `C=C(/C(=C/C[C@@H](OC(=O)c1ccncc1)c1ccc(CO)o1)c1cnc2ccccc2c1)C(C)C`, which z-score is on record?
Answer: The z-score was -0.33.

Question: With `COc1ccc(C(O)C2C=CC3C(=O)N(C)C(=O)C3N2N2CCCCC2)cc1OCc1ccccc1` (stereo unspecified) as the compound, how does the z-score read?
Answer: Its z-score is 0.245.

Question: For `COC(=O)[C@@]1(Cc2ccc(OC)cc2)[C@H]2c3cc(C(=O)N(C)C)n(CCc4ccc(OC)c(Br)c4)c3C[C@H]2CN1C(=O)c1ccccc1`, which z-score is on record?
Answer: Its z-score is 1.02.

Question: For `CCCCCCc1nc(C2CC2)c(C)c2c1[Si](C(C)C)(C(C)C)OC2`, which z-score is on record?
Answer: Its z-score is -0.53.

Question: For `C[C@H]1C2[C@H](Cc3ccccc3)NC(=O)[C@]23C(=O)N[C@H](Cc2ccccc2)C(=O)N[C@@H](Cc2ccccc2)C(=O)NC/C=C\C/C=C/C3[C@@H]2O[C@]12C` (stereo partly specified), which z-score is on record?
Answer: The z-score was 0.531.

Question: Which z-score does the source give for `O=C1OCCC=C[C@H]2OC34C=CCN(Cc5ccccc5)C(=O)[C@H]3N(CCO)C(=O)[C@@H]4C12` (stereo partly specified) here?
Answer: The z-score was -0.618.

Question: With `C=CCN1C(=O)[C@@]2(Cc3ccccc3)N=C(c3ccc(OCCCO)cc3)O[C@H]2c2ccccc21` as the compound, how does the z-score read?
Answer: Its z-score is -0.0856.

Question: With `COCCOC(=O)N1C(=O)[C@@]2(c3cc(C#CCNC(N)=O)ccc31)[C@H](c1ccccc1OCCO)N1[C@H](c3ccccc3)[C@H](c3ccccc3)OC(=O)[C@H]1[C@@H]2C(=O)NC[C@H](O)c1ccccc1` as the compound, how does the z-score read?
Answer: Its z-score is 0.0689.

Question: For `CC(=O)NCCCC[C@@H]1NC(=O)[C@H]2C[C@@H](C(=O)NCCCCCCN(C)C)[C@@H](c3ccc(O)cc3)N2C1=O`, which z-score is on record?
Answer: Its z-score is 0.0655.

Question: Which z-score does the source give for `CN1C(=O)C2C=CC(C(O)c3ccc(N(C)C)cc3)N(Nc3ccc([N+](=O)[O-])cc3[N+](=O)[O-])C2C1=O` (stereo unspecified) here?
Answer: The z-score was 0.347.
